Laboratory results as given in the supplement of paper PMC8728848.
About 410 targets per protein were measured; listed, in parts, are those with the strongest signals and a random draw of the rest.

Tests used:
Assay in all cases: glycan array binding signal (z-score within array); higher = stronger binding
Conditions in all cases: glycan notation: IUPAC condensed, linker removed
[1] = molecular target: GalNAc(b1-3)Gal(a1-4)Gal(b1-4)GlcNAc(b1-3)Gal(b1-4)Glc
Summary of the method: (§1)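 Glycan array data came from 3228 arrays in the Consortium for Functional Glycomics database, and only arrays with an available protein sequence were kept. Glycan names were put into IUPAC-condensed notation, and columns mapping to the same glycan were averaged. The binding signal is a within-array Z-score, averaged across arrays of one protein sequence run at different concentrations or buffers and across linkers. A negative Z-score can be read as non-binding.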

GalNAc(b1-4)Gal(b1-4)Glc = molecular target: GalNAc(b1-4)Gal(b1-4)Glc
Summary of the method: as §1

GalNAc6S(b1-4)GlcNAc = molecular target: GalNAc6S(b1-4)GlcNAc
Summary of the method: as §1

[2] = molecular target: GlcNAc(a1-4)Gal(b1-4)GalNAc
Summary of the method: as §1

[3] = molecular target: GlcNAc(a1-4)Gal(b1-4)GlcNAc
Summary of the method: as §1

[4] = molecular target: GlcNAc(a1-4)Gal(b1-4)GlcNAc(b1-3)Gal(b1-4)GlcNAc(b1-3)Gal(b1-4)GlcNAc
Summary of the method: as §1

[5] = molecular target: GlcNAc(b1-2)Man(a1-3)[GlcNAc(b1-2)Man(a1-6)]Man(b1-4)GlcNAc(b1-4)[Fuc(a1-6)]GlcNAc
Summary of the method: as §1

[6] = molecular target: GlcNAc(b1-2)Man(a1-3)[GlcNAc(b1-4)][GlcNAc(b1-2)Man(a1-6)]Man(b1-4)GlcNAc(b1-4)[Fuc(a1-6)]GlcNAc
Summary of the method: as §1

[7] = molecular target: Man(a1-3)[Man(a1-6)]Man(a1-6)[Man(a1-3)]Man(b1-4)GlcNAc(b1-4)GlcNAc
Summary of the method: as §1

Man(b1-4)GlcNAc = molecular target: Man(b1-4)GlcNAc
Summary of the method: as §1

[8] = molecular target: Neu5Ac(a2-3)Gal(b1-3)GalNAc(b1-3)Gal(a1-4)Gal(b1-4)Glc
Summary of the method: as §1

[9] = molecular target: Neu5Ac(a2-3)Gal(b1-4)GlcNAc(b1-2)Man(a1-3)[GlcNAc(b1-4)][Neu5Ac(a2-3)Gal(b1-4)GlcNAc(b1-2)Man(a1-6)]Man(b1-4)GlcNAc(b1-4)GlcNAc
Summary of the method: as §1

[10] = molecular target: Neu5Ac(a2-3)Gal(b1-4)GlcNAc(b1-3)Gal(b1-4)GlcNAc(b1-3)Gal(b1-4)GlcNAc(b1-2)Man(a1-3)[Neu5Ac(a2-3)Gal(b1-4)GlcNAc(b1-3)Gal(b1-4)GlcNAc(b1-3)Gal(b1-4)GlcNAc(b1-2)Man(a1-6)]GalNAc
Summary of the method: as §1

[11] = molecular target: Neu5Ac(a2-3)Gal(b1-4)GlcNAc(b1-3)[Neu5Ac(a2-3)Gal(b1-4)GlcNAc(b1-6)]GalNAc
Summary of the method: as §1

Neu5Ac(a2-3)GalNAc = molecular target: Neu5Ac(a2-3)GalNAc
Summary of the method: as §1

[12] = molecular target: Neu5Ac(a2-3)[GalNAc(b1-4)]Gal(b1-4)GlcNAc
Summary of the method: as §1

[13] = molecular target: Neu5Ac(a2-6)Gal(b1-4)GlcNAc(b1-2)Man(a1-3)[Man(a1-6)]Man(b1-4)GlcNAc(b1-4)GlcNAc
Summary of the method: as §1

[14] = molecular target: Neu5Ac(a2-6)Gal(b1-4)GlcNAc(b1-2)Man(a1-6)[Man(a1-3)]Man(b1-4)GlcNAc(b1-4)GlcNAc
Summary of the method: as §1

[15] = molecular target: Neu5Ac(a2-6)Gal(b1-4)GlcNAc(b1-2)[Neu5Ac(a2-6)Gal(b1-4)GlcNAc(b1-4)]Man(a1-3)[GlcNAc(b1-4)][Neu5Ac(a2-6)Gal(b1-4)GlcNAc(b1-4)Man(a1-6)]Man(b1-4)GlcNAc(b1-4)GlcNAc
Summary of the method: as §1

[16] = molecular target: Neu5Ac(a2-6)Gal(b1-4)GlcNAc(b1-3)Gal(b1-4)GlcNAc(b1-3)Gal(b1-4)GlcNAc(b1-2)Man(a1-3)[Neu5Ac(a2-6)Gal(b1-4)GlcNAc(b1-3)Gal(b1-4)GlcNAc(b1-3)Gal(b1-4)GlcNAc(b1-2)Man(a1-6)]GalNAc
Summary of the method: as §1

[17] = molecular target: Neu5Ac(a2-6)Gal(b1-4)GlcNAc(b1-3)Gal(b1-4)GlcNAc(b1-6)[Gal(b1-3)]GalNAc
Summary of the method: as §1

[18] = molecular target: Neu5Ac(a2-6)Gal(b1-4)GlcNAc(b1-3)Gal(b1-4)[Fuc(a1-3)]GlcNAc(b1-3)Gal(b1-4)[Fuc(a1-3)]GlcNAc
Summary of the method: as §1

[19] = molecular target: Neu5Ac(a2-6)Gal(b1-4)GlcNAc(b1-3)GalNAc
Summary of the method: as §1

[20] = molecular target: Neu5Ac(a2-6)GlcNAc(b1-4)GlcNAc(b1-4)GlcNAc
Summary of the method: as §1

Neu5Ac(a2-8)Neu5Ac = molecular target: Neu5Ac(a2-8)Neu5Ac
Summary of the method: as §1

[21] = molecular target: Neu5Ac(a2-8)Neu5Gc(a2-3)Gal(b1-4)GlcNAc
Summary of the method: as §1

[22] = molecular target: Neu5Gc(a2-3)Gal(b1-4)GlcNAc
Summary of the method: as §1

B1: PX14375F-bfa-539-21-539 (Bacteroides fragilis) (protein)
chain: EDFLQKDPPSSPSQSVFWQKKSDFESALAGTYSVMYSGVFSQIMPCLDGLTDNAIVQHSEGTYGWAKTIAQGDLTPNQGGFVTDIYGNCYKGIARVHILMEQLDQYTGSDISADEKKFMLAQCKALRGYFYSWLYQCYKEVPVVTQSLDLNTMYQPKATRAEVLNRVMTDYDEAISELPDKLYSDSQTSGRFTVSAVKALKARILLFDAYDSNGKAISSKMEEVLTLLQSIKGYSLAARVRDNFISEKQLASPEIMFSVRFLRPNLTHSMDLYYGAWAVLDPTRNMVDAFECTDGKPWGESPLTVRPDESILYGNDDALKKAERAKMFMNRDRRLYESVNHSMMANFVDDGFKDEEVQVNESNNKGPTGFSALKYVQPTDVTPGYSTVSDADIVVLRYAHVLLMIAEAENEAHGATTTALNAINEVRTRSGQPAIEAGISQDDLRERIRNEWRIETCFEGLRYFQLKRWKLMDKRVNGVEDPAYPGYIKVYKPAFEFFPIPQSEIDKAGGVLKQDPAYE
glycan array binding signal (z-score) [1]: -0.311 | glycan array binding signal (z-score) (GalNAc(b1-4)Gal(b1-4)Glc): 0.504 | glycan array binding signal (z-score) (GalNAc6S(b1-4)GlcNAc): -0.468 | glycan array binding signal (z-score) [2]: -0.334 | glycan array binding signal (z-score) [3]: 0.011 | glycan array binding signal (z-score) [4]: -0.081 | glycan array binding signal (z-score) [5]: -0.47 | glycan array binding signal (z-score) [6]: -0.471 | glycan array binding signal (z-score) [7]: -0.28 | glycan array binding signal (z-score) (Man(b1-4)GlcNAc): -0.448 | glycan array binding signal (z-score) [8]: -0.715 | glycan array binding signal (z-score) [9]: 0.245 | glycan array binding signal (z-score) [10]: 4.15 | glycan array binding signal (z-score) [11]: -0.205 | glycan array binding signal (z-score) (Neu5Ac(a2-3)GalNAc): -0.323 | glycan array binding signal (z-score) [12]: -0.459 | glycan array binding signal (z-score) [13]: -0.309 | glycan array binding signal (z-score) [14]: -0.518 | glycan array binding signal (z-score) [15]: -0.061 | glycan array binding signal (z-score) [16]: 2.67 | glycan array binding signal (z-score) [17]: -0.919 | glycan array binding signal (z-score) [18]: -0.045 | glycan array binding signal (z-score) [19]: -0.096 | glycan array binding signal (z-score) [20]: -0.585 | glycan array binding signal (z-score) (Neu5Ac(a2-8)Neu5Ac): -0.05 | glycan array binding signal (z-score) [21]: 15.8 | glycan array binding signal (z-score) [22]: -0.782
